Common to all, as to assay: PBM; 200 nM protein, PBS
Holding throughout (details): dsDNA, one strand shown

Assay [1] has as its target SHOX (Homo sapiens, UniProt O15266 103-189).
The target in assay [2] is T1, NKX2-4 (Homo sapiens, UniProt Q9H2Z4 175-261, P217L).
T1 sequence: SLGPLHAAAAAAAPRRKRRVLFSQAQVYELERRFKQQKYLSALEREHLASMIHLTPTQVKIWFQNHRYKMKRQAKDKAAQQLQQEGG

Assay [3] has as its target T2, VENTX (Homo sapiens, UniProt O95231 78-163, R121Q).
T2 sequence: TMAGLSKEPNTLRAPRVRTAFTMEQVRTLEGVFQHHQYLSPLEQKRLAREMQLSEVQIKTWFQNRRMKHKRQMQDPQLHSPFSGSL

The target of assay [4] is T3, VENTX (Homo sapiens, UniProt O95231 78-163).
T3 sequence: T2 sequence with Q44R

Assay [5] addresses T4, NKX2-4 (Homo sapiens, UniProt Q9H2Z4 175-261, T231S).
T4 sequence: T1 sequence with L43P, T57S

The target of assay [6] is T5, VENTX (Homo sapiens, UniProt O95231 78-163, Y115F).
T5 sequence: T2 sequence with Y38F, Q44R

Assay [7] deals with T6, NKX2-4 (Homo sapiens, UniProt Q9H2Z4 175-261).
T6 sequence: T1 sequence with L43P

The target in assay [8] is ALX1 (Homo sapiens, UniProt Q15699 118-204, L144V).
For assay [9], the target named is ALX3 (Homo sapiens, UniProt O95076 139-225, N203Q).
For assay [10], the target named is SHOX (Homo sapiens, UniProt O15266 103-189, R173C).
The target of assay [11] is ALX1 (Homo sapiens, UniProt Q15699 118-204, L144R).
Assay [12] addresses ALX3 (Homo sapiens, UniProt O95076 139-225).
Assay [13] has as its target T7, NKX2-4 (Homo sapiens, UniProt Q9H2Z4 175-261, R246Q).
T7 sequence: T1 sequence with L43P, R72Q

The target of assay [14] is ALX3 (Homo sapiens, UniProt O95076 139-225, L168Q).
For assay [15], the target named is ALX3 (Homo sapiens, UniProt O95076 139-225, L168V).
Assay [16] deals with ALX1 (Homo sapiens, UniProt Q15699 118-204).
For assay [17], the target named is ALX3 (Homo sapiens, UniProt O95076 139-225, N203S).
Assay [18] addresses T8, SIX6 (Homo sapiens, UniProt O95475 114-200, L167I).
T8 sequence: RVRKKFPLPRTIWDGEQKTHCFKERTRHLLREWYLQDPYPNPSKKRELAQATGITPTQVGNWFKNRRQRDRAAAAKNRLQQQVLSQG

For assay [19], the target named is T9, SIX6 (Homo sapiens, UniProt O95475 114-200, L143V).
T9 sequence: T8 sequence with L30V, I54L

Assay [20] concerns the target T10, SIX6 (Homo sapiens, UniProt O95475 114-200, H141N).
T10 sequence: T8 sequence with H28N, I54L

Assay [21] concerns the target T11, SIX6 (Homo sapiens, UniProt O95475 114-200, T165P).
T11 sequence: T8 sequence with T52P, I54L

Assay [22] addresses T12, SIX6 (Homo sapiens, UniProt O95475 114-200, L167M).
T12 sequence: T8 sequence with I54M

In assay [23] the target is T13, SIX6 (Homo sapiens, UniProt O95475 114-200, L143M).
T13 sequence: T8 sequence with L30M, I54L

Assay [24] concerns the target T14, SIX6 (Homo sapiens, UniProt O95475 114-200, L143I).
T14 sequence: T8 sequence with L30I, I54L

The target in assay [25] is T15, SIX6 (Homo sapiens, UniProt O95475 114-200, T165G).
T15 sequence: T8 sequence with T52G, I54L

The target of assay [26] is T16, SIX6 (Homo sapiens, UniProt O95475 114-200, T139Q).
T16 sequence: T8 sequence with T26Q, I54L

In assay [27] the target is T17, SIX6 (Homo sapiens, UniProt O95475 114-200, T165A).
T17 sequence: T8 sequence with T52A, I54L

Assay [28] has as its target T18, SIX6 (Homo sapiens, UniProt O95475 114-200, L167V).
T18 sequence: T8 sequence with I54V

Assay [29] addresses T19, SIX6 (Homo sapiens, UniProt O95475 114-200).
T19 sequence: T8 sequence with I54L

Assay [30] concerns the target T20, SIX6 (Homo sapiens, UniProt O95475 114-200, T165I).
T20 sequence: T8 sequence with T52I, I54L

In assay [31] the target is HOXB9 (Homo sapiens, UniProt P17482 171-250, T197M).
Assay [32] concerns the target HOXB9 (Homo sapiens, UniProt P17482 171-250).
The target in assay [33] is HOXB9 (Homo sapiens, UniProt P17482 171-250, R186Q).
For assay [34], the target named is NKX3-2 (Homo sapiens, UniProt P78367 192-278, P234S).
In assay [35] the target is NKX3-2 (Homo sapiens, UniProt P78367 192-278).
Assay [36] addresses HOXB6 (Homo sapiens, UniProt P17509 132-218, K202E).
The target of assay [37] is HOXB6 (Homo sapiens, UniProt P17509 132-218).

Residue numbers refer to the chain shown, from its start.

In paper PMC11006913 one finds binding signal data, which are given here for 7 sequences.

SHOX (Homo sapiens, UniProt O15266 103-189, R173C), sequence (O15266 103-189 R173C): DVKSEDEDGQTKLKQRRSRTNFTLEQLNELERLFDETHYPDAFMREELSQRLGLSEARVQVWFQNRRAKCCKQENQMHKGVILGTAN
SHOX (Homo sapiens, UniProt O15266 103-189), sequence (O15266 103-189): as the sequence (O15266 103-189 R173C) above, with C71R counted along it
ALX3 (Homo sapiens, UniProt O95076 139-225, L168V), sequence (O95076 139-225 L168V): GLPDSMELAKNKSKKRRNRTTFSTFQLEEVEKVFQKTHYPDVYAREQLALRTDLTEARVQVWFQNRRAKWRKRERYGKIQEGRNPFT
ALX3 (Homo sapiens, UniProt O95076 139-225, N203S), sequence (O95076 139-225 N203S): as the sequence (O95076 139-225 L168V) above, with V30L, N65S counted along it
ALX1 (Homo sapiens, UniProt Q15699 118-204, L144V), sequence (Q15699 118-204 L144V): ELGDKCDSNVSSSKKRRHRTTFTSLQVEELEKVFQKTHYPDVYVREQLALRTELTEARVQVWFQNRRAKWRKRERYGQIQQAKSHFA
NKX3-2 (Homo sapiens, UniProt P78367 192-278), sequence (P78367 192-278): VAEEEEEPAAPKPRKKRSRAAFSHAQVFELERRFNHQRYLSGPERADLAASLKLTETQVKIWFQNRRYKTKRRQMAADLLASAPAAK
HOXB9 (Homo sapiens, UniProt P17482 171-250, T197M), sequence (P17482 171-250 T197M): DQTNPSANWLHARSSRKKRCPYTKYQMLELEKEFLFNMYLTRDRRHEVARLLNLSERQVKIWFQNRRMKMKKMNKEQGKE
ALX3 (Homo sapiens, UniProt O95076 139-225, N203Q), sequence (O95076 139-225 N203Q): as the sequence (O95076 139-225 L168V) above, with V30L, N65Q counted along it
HOXB9 (Homo sapiens, UniProt P17482 171-250), sequence (P17482 171-250): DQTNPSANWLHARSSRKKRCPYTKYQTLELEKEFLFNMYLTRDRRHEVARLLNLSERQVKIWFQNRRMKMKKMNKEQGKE
HOXB9 (Homo sapiens, UniProt P17482 171-250, R186Q), sequence (P17482 171-250 R186Q): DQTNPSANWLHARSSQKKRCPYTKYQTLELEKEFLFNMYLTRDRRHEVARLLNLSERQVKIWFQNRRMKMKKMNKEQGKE
ALX1 (Homo sapiens, UniProt Q15699 118-204), sequence (Q15699 118-204): as the sequence (Q15699 118-204 L144V) above, with V27L counted along it
NKX3-2 (Homo sapiens, UniProt P78367 192-278, P234S), sequence (P78367 192-278 P234S): as the sequence (P78367 192-278) above, with P43S counted along it
HOXB6 (Homo sapiens, UniProt P17509 132-218, K202E), sequence (P17509 132-218 K202E): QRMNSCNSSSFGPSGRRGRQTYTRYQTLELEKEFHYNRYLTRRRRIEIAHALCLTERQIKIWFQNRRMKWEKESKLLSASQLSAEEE
ALX3 (Homo sapiens, UniProt O95076 139-225), sequence (O95076 139-225): as the sequence (O95076 139-225 L168V) above, with V30L counted along it
ALX1 (Homo sapiens, UniProt Q15699 118-204, L144R), sequence (Q15699 118-204 L144R): as the sequence (Q15699 118-204 L144V) above, with V27R counted along it
HOXB6 (Homo sapiens, UniProt P17509 132-218), sequence (P17509 132-218): as the sequence (P17509 132-218 K202E) above, with E71K counted along it
ALX3 (Homo sapiens, UniProt O95076 139-225, L168Q), sequence (O95076 139-225 L168Q): as the sequence (O95076 139-225 L168V) above, with V30Q counted along it

GCCGTAGC: the binding signal in the assay with SHOX [1] was 6.96 upbm affinity estimate (log intensity, higher = more binding, comparable within an allelic series); in the assay with NKX2-4 [2] it was 9.17 upbm affinity estimate (log intensity, higher = more binding, comparable within an allelic series); with VENTX [3] it was 7.91 upbm affinity estimate (log intensity, higher = more binding, comparable within an allelic series); with VENTX [4], 7.82 upbm affinity estimate (log intensity, higher = more binding, comparable within an allelic series); with NKX2-4 [5], 9.15 upbm affinity estimate (log intensity, higher = more binding, comparable within an allelic series); with VENTX [6], 7.86 upbm affinity estimate (log intensity, higher = more binding, comparable within an allelic series). Further, the binding signal is 9.34 upbm affinity estimate (log intensity, higher = more binding, comparable within an allelic series) in the assay with NKX2-4 [7]; 6.19 upbm affinity estimate (log intensity, higher = more binding, comparable within an allelic series) in the assay with ALX1 [8]; 7.67 upbm affinity estimate (log intensity, higher = more binding, comparable within an allelic series) with ALX3 [9]; 7.22 upbm affinity estimate (log intensity, higher = more binding, comparable within an allelic series) with SHOX [10]; 6.26 upbm affinity estimate (log intensity, higher = more binding, comparable within an allelic series) with ALX1 [11]; 7.55 upbm affinity estimate (log intensity, higher = more binding, comparable within an allelic series) with ALX3 [12]. The binding signal in the assay with NKX2-4 [13] is 9.33 upbm affinity estimate (log intensity, higher = more binding, comparable within an allelic series); with ALX3 [14] it was 7.74 upbm affinity estimate (log intensity, higher = more binding, comparable within an allelic series); with ALX3 [15] it was 7.76 upbm affinity estimate (log intensity, higher = more binding, comparable within an allelic series); with ALX1 [16], 6.18 upbm affinity estimate (log intensity, higher = more binding, comparable within an allelic series); in the assay with ALX3 [17], 7.68 upbm affinity estimate (log intensity, higher = more binding, comparable within an allelic series).
Regarding CGACCGCC, the binding signal with SHOX [1] is 7.14 upbm affinity estimate (log intensity, higher = more binding, comparable within an allelic series); with SIX6 [18] it was 8.99 upbm affinity estimate (log intensity, higher = more binding, comparable within an allelic series); in the assay with SIX6 [19] it was 8.82 upbm affinity estimate (log intensity, higher = more binding, comparable within an allelic series); in the assay with SIX6 [20] it was 8.95 upbm affinity estimate (log intensity, higher = more binding, comparable within an allelic series); in the assay with SIX6 [21], 8.87 upbm affinity estimate (log intensity, higher = more binding, comparable within an allelic series); with SIX6 [22], 9.03 upbm affinity estimate (log intensity, higher = more binding, comparable within an allelic series). Also, the binding signal with SIX6 [23] is 8.84 upbm affinity estimate (log intensity, higher = more binding, comparable within an allelic series); with SIX6 [24], 8.91 upbm affinity estimate (log intensity, higher = more binding, comparable within an allelic series); with SIX6 [25] it was 9.05 upbm affinity estimate (log intensity, higher = more binding, comparable within an allelic series); with SIX6 [26], 8.92 upbm affinity estimate (log intensity, higher = more binding, comparable within an allelic series); in the assay with SIX6 [27], 8.95 upbm affinity estimate (log intensity, higher = more binding, comparable within an allelic series); with SHOX [10] it was 7.26 upbm affinity estimate (log intensity, higher = more binding, comparable within an allelic series). Moreover, the binding signal was 8.84 upbm affinity estimate (log intensity, higher = more binding, comparable within an allelic series) with SIX6 [28]; 8.95 upbm affinity estimate (log intensity, higher = more binding, comparable within an allelic series) with SIX6 [29]; 9.02 upbm affinity estimate (log intensity, higher = more binding, comparable within an allelic series) in the assay with SIX6 [30].
Regarding GCCGGGCA, the binding signal in the assay with SHOX [1] is 7.25 upbm affinity estimate (log intensity, higher = more binding, comparable within an allelic series); with HOXB9 [31], 8.48 upbm affinity estimate (log intensity, higher = more binding, comparable within an allelic series); in the assay with HOXB9 [32], 8.45 upbm affinity estimate (log intensity, higher = more binding, comparable within an allelic series); with SHOX [10], 7.18 upbm affinity estimate (log intensity, higher = more binding, comparable within an allelic series); in the assay with HOXB9 [33], 8.59 upbm affinity estimate (log intensity, higher = more binding, comparable within an allelic series); with NKX3-2 [34] it was 10.6 upbm affinity estimate (log intensity, higher = more binding, comparable within an allelic series). In the assay with NKX3-2 [35], the binding signal was 10.6 upbm affinity estimate (log intensity, higher = more binding, comparable within an allelic series).
GCTCCGAC: the binding signal is 7.2 upbm affinity estimate (log intensity, higher = more binding, comparable within an allelic series) in the assay with SHOX [1]; 8.1 upbm affinity estimate (log intensity, higher = more binding, comparable within an allelic series) with VENTX [3]; 8.29 upbm affinity estimate (log intensity, higher = more binding, comparable within an allelic series) in the assay with VENTX [4]; 8.19 upbm affinity estimate (log intensity, higher = more binding, comparable within an allelic series) in the assay with VENTX [6]; 9.12 upbm affinity estimate (log intensity, higher = more binding, comparable within an allelic series) with HOXB6 [36]; 7.25 upbm affinity estimate (log intensity, higher = more binding, comparable within an allelic series) with SHOX [10]. For the same sequence, the binding signal with HOXB6 [37] is 9.05 upbm affinity estimate (log intensity, higher = more binding, comparable within an allelic series).
With CCCATTTA, in the assay with SHOX [1], the binding signal is 8.95 upbm affinity estimate (log intensity, higher = more binding, comparable within an allelic series).
Consider TAAATGGA, for which the binding signal with SHOX [1] is 8.78 upbm affinity estimate (log intensity, higher = more binding, comparable within an allelic series).
Still for that read-out and setting: the result for GAATTACA reads 9.41 upbm affinity estimate (log intensity, higher = more binding, comparable within an allelic series).
